# Laboratory results: PubChem BioAssay (NCI)
# This is part of a sample that, as a whole, favours compounds with a hit. Of some 83,000 tested, about 20% had one in any assay.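 Note: values are percent growth. 100 is the growth of untreated cells, values between 100 and 0 indicate rising inhibition; between -100 and 0 indicates cell death.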 A number with no mark means an inactive call. Active and inactive are the calls of the source. The calls were made as follows: active = growth percent below 10; inactive = the rest.
# What was measured:
# Experiment in all cases: NCI-60 one-dose screen, 48 h (100 = growth as untreated, 0 = no growth, -100 = all killed)
# Details in all cases: 10 µM unless noted
# [1] = test system: DU-145 prostate
# [2] = test system: K-562 leukemia
# [3] = test system: MALME-3M melanoma
# [4] = test system: MDA-MB-231 breast
# [5] = test system: RXF 393 renal
# [6] = test system: SF-268 CNS
# [7] = test system: SF-295 CNS
# [8] = test system: SF-539 CNS
# [9] = test system: UACC-257 melanoma
# [10] = test system: M14 melanoma
# [11] = test system: HCT-15 colon
# [12] = test system: HT29 colon
# [13] = test system: SNB-75 CNS
# [14] = test system: SNB-19 CNS
# [15] = test system: U251 CNS
# [16] = test system: PC-3 prostate
# [17] = test system: SK-MEL-5 melanoma
# [18] = test system: UACC-62 melanoma
# [19] = test system: LOX IMVI melanoma
# [20] = test system: SK-MEL-28 melanoma
SMILES,growth [1],growth [2],growth [3],growth [4],growth [5],growth [6],growth [7],growth [8],growth [9],growth [10],growth [11],growth [12],growth [13],growth [14],growth [15],growth [16],growth [17],growth [18],growth [19],growth [20]
CCC(=C(c1ccc(OCCN(C)C)cc1)c1ccc(OCCN(C)C)cc1)c1ccc(Cl)cc1,-28.8% (active),-16.7% (active),-83.7% (active),-79.5% (active),-85.4% (active),-37.1% (active),-72.2% (active),-82.8% (active),-69.8% (active),-66.3% (active),-74.8% (active),-38.9% (active),17.7%,-39.8% (active),-64.5% (active),-12.1% (active),-95.8% (active),-73.6% (active),-98.1% (active),-83.3% (active)
Cc1ccc(C(=O)CSc2nnc(-c3ccc(-c4ccc(Cl)cc4)nc3C)o2)cc1,115%,101%,96.1%,92.6%,119%,105%,92.5%,97.6%,118%,98.2%,102%,104%,90.7%,99.3%,104%,94.6%,95%,84.8%,95.3%,99.9%
Cc1ccc(CSC2=C(Cl)CN(c3ccc(Cl)cc3)C2=O)cc1,108%,100%,96.9%,107%,111%,108%,101%,103%,107%,107%,99.2%,116%,103%,93.5%,101%,107%,99.8%,94.7%,33.9%,104%
C[C@@H]1OCC2(CCN(c3cnc(C(=O)Nc4cc(F)cc5cccnc45)cn3)CC2)[C@@H]1N,77%,8.84% (active),53.1%,38.9%,65.4%,78.9%,90.8%,71.7%,102%,81.5%,20.9%,32.4%,65.1%,78.1%,75.3%,55.7%,94.4%,54%,44.5%,70%
CCOP(=O)(OCC)OC[C@]12CCC(C)(C)CC1C1=CC[C@@H]3[C@@]4(C)CCCNC(C)(C)[C@@H]4CC[C@@]3(C)[C@]1(C)CC2 (stereo not given in full),82.6%,2.53% (active),103%,81.1%,64%,80.2%,99.3%,86.3%,98.2%,83.3%,44.3%,42%,93.6%,87%,56.3%,51.3%,80.7%,90.5%,25.3%,101%
C#CCOc1ccc(/C=N/Nc2nc(-c3ccc(OC)cc3)cs2)cc1,78.7%,47.7%,83.9%,91.3%,99.1%,87.2%,66.8%,97.3%,76.1%,93.1%,80.1%,105%,86.2%,87.8%,96.4%,73.1%,70.1%,67.1%,89.7%,102%
O=C(/C=C/C=C/c1csc(Br)n1)NO,94.3%,73%,85.2%,106%,95.2%,102%,107%,83.2%,79.8%,94.6%,94.5%,94.5%,75.6%,94.4%,98.6%,84.8%,96%,84.8%,-31.7% (active),102%
Fc1ccc2nc(-c3cnn4cccnc34)sc2c1,103%,86.2%,108%,84.3%,92.9%,82.5%,100%,86.7%,100%,101%,76.9%,97.9%,68.5%,82.1%,75.8%,84.3%,90%,75.4%,92.9%,117%
O=c1oc2ccc(-c3ccc(F)cc3F)cc2c(=O)n1-c1ccc(Br)cc1F,85.2%,45.4%,61.5%,87%,80.8%,58.6%,77.6%,74.3%,48.1%,80.7%,47.4%,109%,73.9%,71.7%,64%,78.9%,15%,21.1%,88.2%,77.3%
COc1ccc2sc(NC(=O)CCCCCCNC(=O)C(O)(O)C(F)(F)F)nc2c1,4.67% (active),11.2%,20.7%,20%,-47.6% (active),-0.601% (active),-37.1% (active),6.85% (active),12.5%,13.4%,5.37% (active),5.06% (active),41.4%,15.9%,-51.5% (active),34.1%,-82.2% (active),-64.6% (active),-81% (active),1.51% (active)
CN1CCN(CCCCCC(=O)Nc2nc(-c3cccc(NS(=O)(=O)c4cccc5c(N(C)C)cccc45)c3)cs2)CC1,84.8%,7.02% (active),17.5%,68.8%,50.9%,90.9%,35.6%,58.2%,42.7%,-28.7% (active),23.1%,15.8%,76.7%,83.7%,65%,67.4%,71%,83.2%,-84.8% (active),-61.1% (active)
CNC(=O)c1cc(-c2ccc(NC(=S)Nc3cccc(C(F)(F)F)c3)cc2)nc2cccnc12,103%,90.8%,112%,96.5%,107%,106%,93.3%,100%,104%,99.3%,98.2%,99.7%,91.2%,94.7%,95.3%,96.1%,96.2%,89.9%,95.3%,99.9%
CN1CCN(Cc2ccc(NC(=O)c3cncc(C#Cc4cnc5ccc(O[C@@H]6CCOC6)nn45)c3)cc2C(F)(F)F)CC1,-91.1% (active),-12.6% (active),-89.6% (active),-73.2% (active),-79.1% (active),-68.3% (active),-88.5% (active),-89% (active),-74.6% (active),-86.3% (active),-40.4% (active),-54.6% (active),-98.4% (active),-48.9% (active),-72.9% (active),-40.4% (active),-97.4% (active),-76.3% (active),-96.9% (active),-82.4% (active)
CCCCSC1=C(Cl)CN(c2ccc(Cl)cc2)C1=O,106%,82.6%,103%,104%,109%,105%,93%,85.2%,107%,96.5%,96.1%,105%,104%,93.3%,93.6%,98.4%,98.3%,93.4%,62.4%,102%
C#Cc1nc(/C=C\CCCCCCC(=O)NO)cs1,39.2%,14.7%,-19.8% (active),-11.8% (active),-4.23% (active),79.4%,65.3%,-81.3% (active),38.2%,61.6%,65.6%,55%,-57.7% (active),71.6%,70.6%,66.9%,31.9%,31.2%,-82% (active),54.1%
